The text below walks through data of PubChem BioAssay (NCATS).

Molecules are shown by their SMILES. Inconclusive results are not listed. A call without a number means that no potency is given here. Active and inactive are the calls of the source. Calls follow the shape of the dose curve; as a rule, active = well fitted inhibition curve with a large enough effect; inconclusive = small, poorly fitted or top-dose-only effect; inactive = flat fitted curve, though single readings scatter.

Chain of Calcium and integrin-binding protein 1 (Homo sapiens) (Q99828 whole entry, looked up): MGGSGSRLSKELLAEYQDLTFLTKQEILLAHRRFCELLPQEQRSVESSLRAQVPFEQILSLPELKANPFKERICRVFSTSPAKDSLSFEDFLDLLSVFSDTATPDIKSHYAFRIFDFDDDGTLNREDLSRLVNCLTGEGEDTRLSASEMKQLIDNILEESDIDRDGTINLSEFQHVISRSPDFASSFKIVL

For the test, the target named is Calcium and integrin-binding protein 1 (Homo sapiens) (UniProt Q99828). The test can be described thus: Primary qHTS for Identification of Calcium Integrin Binding Protein 1 (CIB1) Competitor (AID 1508620).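 Also: GST tagged CIB1 binding a fluorescein labelled alphaIIb integrin peptide tracer; top concentration of the series differs between compounds.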 The conditions noted are these: CIB1-GST / FITC-alphaIIb peptide fluorescence polarization; series mostly up to 114 µM. The procedure, abridged:
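CIB1-GST (1 uM final) and compound incubated 15 min at room temperature before adding FITC-alphaIIb peptide tracer (100 nM final). Competition for binding read by fluorescence polarization (ex 480, em 540) after another 15 min at room temperature.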
For the molecule `NC(=O)C1CCN(c2nc(-c3ccc(Br)cc3)cs2)CC1`, the Potency entry was “inactive”.

On to `COc1ccc(C2Nc3ccccc3C(=O)N2CCCN(C)C)cc1COc1ccc(NC(C)=O)cc1` (stereo not given), for which the Potency entry was “inactive”. As to `O=c1c2ccccc2nc2sc(NCc3ccccc3)nn12`, the Potency result was “inactive”.

Turning to `Cc1c(C(=O)N(C)CC2CCCO2)[nH]c2c1C(=O)CC(c1ccco1)C2` (stereo not given), the Potency result is “inactive”. For `Oc1cccc2cc(-c3ccccc3)cnc12`, the Potency entry is “inactive”. For `COc1cccc(Nc2nc(C#N)nc(NC3CCCC3)n2)c1` the value was “inactive”; for `O=C(O)c1ccc2c(c1)C(=O)N([C@H](Cc1ccc([N+](=O)[O-])cc1)C(=O)O)C2=O`, “inactive”. For `COc1cccc(CNc2ccc(S(=O)(=O)Nc3nc4ccccc4o3)cc2)c1O` the value was “inactive”; for `O=C(N[C@H]1CCCc2c1cnn2-c1ccc(F)cc1F)c1ccccn1`, “inactive”; for `Cc1cc(-c2nnc3n2CCCCC3)c(C)n1-c1cccc2ccccc12`, “inactive”. As for `Cc1cc(NS(=O)(=O)c2cc3c(cc2F)NC(=O)CC3)ccc1F`, the Potency result was “inactive”.

On to `c1nc(OCc2cnc[nH]2)c2cc(-c3ccc4c(c3)OCO4)ccc2n1`, for which the Potency entry was “inactive”. Then `COc1cccc(Cn2ncc3c4sc(C)cc4n(C)c3c2=O)c1`, with “inactive”; and `CCC(=O)NC(C)c1cc(Cl)c2ccccc2c1O` (stereo not given), with “inactive”; and `Cc1nc2ccccn2c1C(O)(c1ccccc1)c1ccccc1`, with “inactive”.

For the molecule `Cc1cccc(C2N=C(Nc3nc4ccccc4o3)NC3=C2C(=O)CCC3)c1` (stereo not given), the Potency result is “inactive”. For `N=c1c2c(ncn1CCN1CCOCC1)Oc1ccc3ccccc3c1C2c1ccccc1` (stereo not given) the value was “inactive”.

On to `CNc1cccc(S(=O)(=O)N2CCCN(S(=O)(=O)c3ccc4c(c3)OCCO4)CC2)c1`, for which the Potency result is “inactive”. Then `Cc1ccc(OCCn2c(CCNC(=O)c3ccc4cc[nH]c4c3)nc3ccccc32)cc1`, with “inactive”; and `Cc1cccc([S+](=O)([O-])NC2CCN(C#N)CC2)c1`, with “inactive”; and `CC(=O)Nc1sc2c(c1-c1ccccc1)CCNC2`, with “inactive”. On to `Cc1ccc(CNc2ncnc3ccc(-c4ccoc4)cc23)o1`, for which the Potency entry is “inactive”. Take `O=S(=O)(Nc1ccc(-c2ccccc2)cc1)c1ccc(NCc2ccc(Br)cc2O)cc1`: the Potency result was “inactive”. On to `Cc1nnc(-c2ccccc2C(C)C)nc1NCc1ccc(-c2cccnc2)cc1`, for which the Potency entry is “inactive”. Regarding `Cc1cc2c(s1)c1cnn(Cc3cc(C(F)(F)F)cc(Cl)c3F)c(=O)c1n2C`, the Potency result is “inactive”. For `Cc1ccc(-c2nc3ccccc3[nH]2)cc1NC(=O)c1ccc(-c2cccc(Cl)c2)o1` the value was “inactive”; for `O=[S+]([O-])(c1ccc2c(c1)OCCO2)N1CCN([S+](=O)([O-])c2c(F)cc(O)cc2F)CC1`, “inactive”.

For `Cc1cc(C)nc(NC(=S)N2CCN(c3ccc4cn(C)nc4c3)CC2)c1`, the Potency result was “inactive”. Consider `CCc1ccc(-c2nn3c(C)nnc3s2)cc1NC(=O)c1ccc(-c2cccc(Cl)c2)o1`, for which the Potency entry was “inactive”.

Turning to `FC(F)(F)c1ccccc1-c1nccc(NCc2ccc(-c3cccnc3)cc2)n1`, the Potency result is “inactive”. For `COc1cc(F)c(S(=O)(=O)N2CCN(S(=O)(=O)c3ccc(NC(C)=O)cc3)CC2)c(F)c1` the value was “inactive”; for `Cn1c2cc(CO)sc2c2cnn(Cc3ccccc3F)c(=O)c21`, “inactive”.

For the molecule `COc1cccc(OC2=NS(=O)(=O)c3ccccc32)c1`, the Potency result was “inactive”. Consider `COc1cc(-c2no[n+]([O-])c2C#N)cc(OC)c1OC`, for which the Potency result is “inactive”. In the case of `O=C1CCc2cc(S(=O)(=O)Nc3ccc(Cl)c(Cl)c3)c(F)cc2N1`, the Potency entry was “inactive”. For `Cc1cnc(-c2ccccc2C(C)C)nc1NCC1CN(c2cccnc2)C1` the value was “inactive”.

As to `COc1ccc(C2=Nn3c(nnc3-c3ccccc3C(F)(F)F)SC2)cc1OC1CCOC1` (stereo not given), the Potency entry was “inactive”.

For the molecule `Cc1cc(-c2nnc3n2CCCCC3)c(C)n1-c1ccc(C(F)(F)F)cc1`, the Potency entry is “inactive”. Then `Cc1ccc(OCCn2c(CCNC(=O)c3ccc(C#N)cc3)nc3ccccc32)cc1`, with “inactive”.

Take `CCc1nn2c(=O)cc(NC3CNC3)nc2s1`: the Potency result was “inactive”.
